Laboratory results: PubChem BioAssay AID1259421 (Broad Institute, 2018)
Where “and” joins values, the source holds several entries; their conditions need not be identical. Identical values can stand only once. About 610 (9.5%) of roughly 6,400 compounds were called active. Cut-off read from the data, not from the text of the source: active = activity change below about -70%; inconclusive = no clear call, values can overlap the other calls; inactive = above that. This excerpt belongs to a sample that is enriched for actives. A structure can be active in one record and inactive in another.

Assay: T. gondii ME49Luc in HeLa cells, luciferase assay, 72 h, no IFN-y (AID 1259421)
Conditions: stronger effect = lower value, concentration not given here

| Structure (SMILES) | activity change, negative = inhibition |
| --- | --- |
| CCC(CO)(C(=O)OC1CC2CCC(C1)[N+]2(C)C)c1ccccc1 (stereo not given) | 0.204% (inactive) |
| CN1Cc2ccccc2[C@@H]2c3cccc4[nH]cc(c34)C[C@H]21 | -78.9% (active) |
| C/C(=C\c1csc(C)n1)[C@@H]1C[C@@H]2O[C@@H]2CCC[C@H](C)[C@H](O)[C@@H](C)C(=O)C(C)(C)[C@@H](O)CC(=O)O1 | -69.4% (inactive) |
| CC1OC(OC2CC(O)C3(CO)C4C(O)CC5(C)C(C6=CC(=O)OC6)CCC5(O)C4CCC3(O)C2)C(O)C(O)C1O (stereo not given) | -83.7% (active) |
| CS(=O)(=O)Nc1ccc(Cc2noc(-c3ccc4[nH]cc(CCN)c4c3)n2)cc1 | 0.294% (inactive) |
| C=CCN1CCC23c4c5ccc(O)c4OC2/C(=N\NC(=O)c2ccccc2)CCC3(O)C1C5 (stereo not given) | 25.6% (inactive) |
| COC(=O)CN1CN(c2ccccc2)C2(CCN(Cc3ccc4ccccc4c3)CC2)C1=O | 13.3% (inactive) |
| CC(C(=O)OC1CC2CCC(C1)N2C)c1ccc(Br)cc1 (stereo not given) | -1.35% (inactive) and 1.24% (inactive) |
| CC(C)[C@]1(O)[C@@H](OC(=O)c2ccc[nH]2)[C@@]2(O)[C@@]3(C)C[C@]4(O)O[C@@]5([C@H](O)[C@@H](C)CC[C@]35O)[C@@]2(O)C41C | 7.71% (inactive) |
| CC(C)(C)[C@]1(O)C[C@@H]2OC(=O)C[C@@]23C(=O)O[C@@H]2OC(=O)[C@H](O)C213 (stereo not given in full) | 7.37% (inactive) |
| CCCCCCCCCCCCCC(=O)O[C@@H]1[C@@H](C)[C@@]2(O)[C@@H](C=C(CO)C[C@]3(O)C(=O)C(C)=C[C@@H]23)[C@@H]2C(C)(C)[C@]12OC(C)=O | -85.6% (active) and -84.7% (active) |
| CCCN1CCO[C@H]2c3cc(O)ccc3OC[C@@H]21 | -9.29% (inactive) |
| C=CCN1CC[C@]23c4c5ccc(O)c4OC2C(=O)CC[C@@]3(O)[C@H]1C5 (stereo not given in full) | 4.78% (inactive) |
| CNc1ccccc1C(=O)O | -1.44% (inactive) |
| CC(C)[C@@H](CN1CC[C@@](C)(c2cccc(O)c2)[C@@H](C)C1)NC(=O)[C@H]1Cc2ccc(O)cc2CN1 | 7.74% (inactive) |
| Cc1nnc2n1-c1sc(CCC(=O)N3CCOCC3)cc1C(c1ccccc1Cl)=NC2 | 10% (inactive) and 7.36% (inactive) |
| Cc1o[nH]c(=O)c1C[C@H](N)C(=O)O | 13.1% (inactive) |
| c1cc(Cc2cnc[nH]2)ccn1 | 4.56% (inactive) |
| COC(=O)NC(=S)Nc1ccccc1NC(=S)NC(=O)OC | 8.42% (inactive) and 11.6% (inactive) |
| CC(N)Cc1c[nH]c2ccc(OCc3cccs3)cc12 (stereo not given) | 1.64% (inactive) and -1.85% (inactive) |
| CCC(=O)O[C@H]1CCC2C3CCC4=CC(=O)CC[C@]4(C)C3CC[C@@]21C (stereo not given in full) | -76.8% (active) and -88.9% (active) |
| C=CC[C@]1(O)CCC2C3CCC4=CC(=O)CCC4=C3C=C[C@@]21C (stereo not given in full) | 11.2% (inactive) |
| CC(C)(C)NC[C@H](O)COc1cccc2[nH]c(C#N)cc12 | 0.543% (inactive) |
| CCCCC/C=C\C/C=C\C/C=C\C/C=C\CCCC(=O)NCCO | 34.9% (inactive) |
| ClC=C(Cl)Cl | 8.81% (inactive) |
| CSCCC(NC(=O)C(Cc1ccccc1)NC(=O)CNC(=O)CNC(=O)C(N)Cc1ccc(O)cc1)C(=O)O (stereo not given) | 10.2% (inactive) |
| C[C@]12CC[C@H]3[C@@H](CCC4=CC(=O)CC[C@@]43C)[C@@H]1CC[C@H]2O | 8.39% (inactive) |

| Structure (SMILES) | activity change, negative = inhibition |
| --- | --- |
| C[C@]12CC[C@H]3[C@@H](CC[C@@]45O[C@@H]4C(=O)C(C#N)C[C@]35C)[C@@H]1CC[C@@H]2O (stereo not given in full) | 6.81% (inactive) |
| CC(=O)Oc1ccc(/C=C/c2cc(OC(C)=O)cc(OC(C)=O)c2)cc1 | 11.4% (inactive) |
| O=C1Nc2ccc(Cl)cc2C(c2ccccc2)=NC1O (stereo not given) | 20.6% (inactive) |
| C(=C\c1ccccc1)/CN1CCN(CCOC(c2ccccc2)c2ccccc2)CC1 | -4.36% (inactive) and -26.8% (inactive) and -5.08% (inactive) |
| CCN1CC2(COC(=O)c3ccccc3N3C(=O)CC(C)C3=O)CCC(OC)C34C5CC6C(OC)CC(O)(C5C6OC)C(O)(C(OC)C23)C14 (stereo not given) | 4.55% (inactive) |
| c1cc2c(c(N3CCNCC3)c1)OCCO2 | -0.0388% (inactive) |
| N#CC(C#N)=Cc1ccc([N+](=O)[O-])c(O)c1 | -6.99% (inactive) |
| C[C@]12Cc3cn[nH]c3C[C@@H]1CC[C@@H]1[C@@H]2CC[C@@]2(C)[C@H]1CC[C@]2(C)O | -3.74% (inactive) |
| C#Cc1cccc2c1c(C(=O)c1ccc(Cn3c(C)nc4cnccc43)c(F)c1)cn2C(=O)N(C)C | -7.53% (inactive) |
| CC1(C)C2CC(=O)[C@]3(C)C(CC[C@@]4(C)[C@H](c5ccoc5)OC(=O)C5OC543)[C@@]2(C)[C@@H](O)C[C@H]1O (stereo not given in full) | 1.93% (inactive) |
| C[C@]12CC/C(=N\OCCN)C[C@@H]1C(=O)C[C@@H]1[C@@H]2CC[C@]2(C)C(=O)CC[C@@H]12 | 14.1% (inactive) |
| CCN[C@@H](C)Cc1cccc(C(F)(F)F)c1 | 3.99% (inactive) |
| CN1C2CCC1CC(OC(c1ccccc1)c1ccc(Cl)cc1)C2 (stereo not given) | -51.9% (inactive) and 41.6% (inactive) |
| C#CC1(O)CCC2C3CCC4=CC(=O)CCC4(C)C3CCC21C (stereo not given) | -6.31% (inactive) and -17.5% (inactive) |
| CN1CCc2cc3c(cc2C1O)OCO3 (stereo not given) | 7.57% (inactive) |
| CC1(C)C2C[C@@H](O)[C@]3(C)C(CC[C@@]4(C)[C@H](c5ccoc5)OC(=O)[C@H]5O[C@]543)[C@@]2(C)[C@@H](O)C[C@H]1O (stereo not given in full) | 4.33% (inactive) |
| O=C(O)c1ccccn1.O=C(O)c1ccccn1.O=C(O)c1ccccn1.[Cr] | 10.5% (inactive) |
| Cc1nccc2c1[nH]c1ccccc12 | 1.21% (inactive) |
| C=C[C@H]1CN2CC[C@H]1C[C@@H]2[C@@H](OC(=O)OCC)c1ccnc2ccc(OC)cc12 | 7.12% (inactive) and 13% (inactive) |
| C=CCN1CCC23c4c5ccc(O)c4OC2C(=O)CCC3(O)C1C5 (stereo not given) | -2.6% (inactive) |
| CC[C@@]1(O)C(=O)OCc2c1cc1n(c2=O)Cc2cc3ccccc3nc2-1 | -82.2% (active) and -91.4% (active) |
| C[C@@H]1CC[C@@]2(OC1)O[C@H]1C[C@H]3[C@@H]4CC=C5C[C@H](O[C@@H]6O[C@@H](CO)[C@@H](O[C@@H]7O[C@@H](C)[C@H](O)[C@@H](O)[C@@H]7O)[C@H](O)[C@H]6O[C@@H]6O[C@@H](C)[C@H](O)[C@@H](O)[C@H]6O)CC[C@]5(C)[C@@H]4CC[C@]3(C)[C@@H]1[C@H]2C | -18.3% (inactive) |
| CCCN1CCCC2Cc3[nH]ncc3CC21 (stereo not given) | 1.31% (inactive) |
| COc1cc([C@@H]2c3cc4c(c(O)c3C[C@H]3COC(=O)[C@@H]32)OCO4)cc(OC)c1OC | -71.9% (active) |
| CCOC(=O)c1ncc2[nH]c3ccc(OCc4ccccc4)cc3c2c1COC | -0.724% (inactive) and 16.8% (inactive) |
| CC(C)=CCCN1CCC(NC(=O)[C@](O)(c2ccccc2)C2CCCC2)CC1 | 1.64% (inactive) |
| O=C1NC(=O)c2c1c1c3ccccc3[nH]c1c1[nH]c3ccccc3c21 | -28.7% (inactive) and -11.9% (inactive) |

| Structure (SMILES) | activity change, negative = inhibition |
| --- | --- |
| C[C@]12CCC3[C@@H](CC[C@@H]4C[C@H](O)CC[C@]34C)[C@@H]1CCC2=O (stereo not given in full) | 8.25% (inactive) |
| Clc1cccc(SC2CCNCC2)n1 | 18.6% (inactive) |
| C/C(=C\C(N)C(=O)O)CP(=O)(O)O (stereo not given) | -4.78% (inactive) |
| CN(C)CCNc1nc2cc(O)ccc2c2c1C(=O)c1ccccc1-2 | -85.6% (active) |
| CN1C(=O)C(O)N=C(c2ccccc2)c2cc(Cl)ccc21 (stereo not given) | 18.5% (inactive) |
| CC(C)C1(NC(=O)C2CC3c4cccc5[nH]cc(c45)CC3N(C)C2)OC2(O)C3CCCN3C(=O)C(Cc3ccccc3)N2C1=O (stereo not given) | -21.5% (inactive) |
| O=C1Nc2ccccc2C2(CCN(CCc3ccc(C(F)(F)F)cc3)CC2)O1 | 16.5% (inactive) and 18.9% (inactive) |
| Cc1ccc2c(c1)C1(CCN(CCc3nc(-c4ccccc4)oc3C)CC1)OC(=O)N2 | 0.534% (inactive) and -16.6% (inactive) |
| C[C@@H]1O[C@@H](O[C@@H]2C[C@@H](O)[C@]3(CO)[C@H]4[C@H](O)C[C@]5(C)[C@@H](C6=CC(=O)OC6)CC[C@]5(O)[C@@H]4CC[C@]3(O)C2)[C@H](O)[C@H](O)[C@H]1O | -77.1% (active) |
| Cc1cc(OC(=O)N2CCCCC2)c(C(C)C)cc1[N+](C)(C)C | -5.32% (inactive) |
| C[C@]12CCC3c4ccc(OC(=O)N(CCCl)CCCl)cc4CCC3C1CC[C@@H]2O (stereo not given in full) | -52.4% (inactive) |
| CCCCC/C=C\C/C=C\C/C=C\C/C=C\CCCC(=O)NCc1ccc(O)c(OC)c1 | 8.17% (inactive) |
| C[C@@H]([C@H](O)c1ccccc1)N(C)C | -0.751% (inactive) and -3.37% (inactive) |
| C[C@]12CC[C@H](OC3OC(O)C(O)C(O)C3O)C=C1CCC1C2CC[C@]2(C)[C@@H](c3ccc(=O)oc3)CC[C@]12O (stereo not given in full) | -83.9% (active) |
| C=CCN1CC[C@]2(C)c3cc(O)ccc3CC1[C@@H]2C | 17.7% (inactive) |
| CCCC1CC2=CC(=O)CCC2(C)C2CCC3(C)C(CCC3(O)CCC(=O)O)C12 (stereo not given) | 13% (inactive) |
| CN1C(=O)CN=C(c2ccccc2)c2cc(Cl)ccc21 | -6.2% (inactive) |
| CCN1C[C@]2(COC)CCC(OC)[C@@]34C5C[C@]6(O)[C@H](OC(=O)c7ccc(OC)cc7)C5[C@@](OC(C)=O)(C[C@H]6OC)[C@@H]([C@H](OC)C23)[C@@H]14 (stereo not given in full) | -1.07% (inactive) |
| C[C@@]1(CO)[C@H](O)CC[C@@]2(C)[C@H]1CC[C@H]1C[C@@H]3C[C@@]12CC[C@]3(O)CO | -87.7% (active) |
| CN1CCC2(c3cccc(O)c3)Cc3nc4ccccc4cc3CC2C1 (stereo not given) | -1.33% (inactive) |
| COC(=O)C=CC(=O)NC1CCC2(O)C3Cc4ccc(O)c5c4C2(CCN3CC2CC2)C1O5 (stereo not given) | 12.8% (inactive) |
| c1ccc2c(c1)[I+]c1ccccc1-2 | -67.1% (inactive) and -88.6% (active) |
| Cc1nnc2n1-c1ccc(Cl)cc1C(c1ccccc1Cl)=NC2 | 18.7% (inactive) |
| C/C1=C/C[C@@H](/C(C)=C/c2csc(C)n2)OC(=O)C[C@H](O)C(C)(C)C(=O)[C@H](C)[C@@H](O)[C@@H](C)CCC1 | -85.9% (active) |
| Oc1ccc2c3c1OC1c4c(c5ccccc5n4Cc4ccccc4)CC4(O)C(C2)N(CC2CC2)CCC314 (stereo not given) | -1.02% (inactive) |
| NC(=O)CN1C[C@H](O)CC1=O | -40.7% (inactive) |
